From PubChem BioAssay AID1445 (SRMLSC, 2008)
The campaign covered roughly 220,000 compounds. About 910 (0.41%) were called active. What follows is part of a selection rich in actives, with near analogues and random picks from the rest. Results with a measured potency or affinity are listed apart. Unmarked numbers belong to inactive results.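 How the source made its calls: active means primary inhibition above the hit cutoff, then over 50% inhibition at one or more dose response concentrations (cut at about 23% in these data, passing the limit was not always enough); inconclusive means conflicting primary data, or primary hits not chosen for dose response; inactive means low primary inhibition, or under 50% at every dose.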

Molecular target: Aminopeptidase N (Plasmodium falciparum (isolate 3D7)) (UniProt O96935)
Experiment: P. falciparum M1AAP inhibitors, biochemical, fluorogenic H-Leu-NHMec substrate, 1536-well (AID 1445);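 further: plate controls were DMSO full reaction for no effect and no enzyme background for full effect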
Conditions: recombinant M1AAP, H-Leu-NHMec fluorogenic kinetic assay; at 30 µM, active compounds read high unless noted

Chain of Aminopeptidase N (Plasmodium falciparum (isolate 3D7)) (O96935 whole entry, looked up): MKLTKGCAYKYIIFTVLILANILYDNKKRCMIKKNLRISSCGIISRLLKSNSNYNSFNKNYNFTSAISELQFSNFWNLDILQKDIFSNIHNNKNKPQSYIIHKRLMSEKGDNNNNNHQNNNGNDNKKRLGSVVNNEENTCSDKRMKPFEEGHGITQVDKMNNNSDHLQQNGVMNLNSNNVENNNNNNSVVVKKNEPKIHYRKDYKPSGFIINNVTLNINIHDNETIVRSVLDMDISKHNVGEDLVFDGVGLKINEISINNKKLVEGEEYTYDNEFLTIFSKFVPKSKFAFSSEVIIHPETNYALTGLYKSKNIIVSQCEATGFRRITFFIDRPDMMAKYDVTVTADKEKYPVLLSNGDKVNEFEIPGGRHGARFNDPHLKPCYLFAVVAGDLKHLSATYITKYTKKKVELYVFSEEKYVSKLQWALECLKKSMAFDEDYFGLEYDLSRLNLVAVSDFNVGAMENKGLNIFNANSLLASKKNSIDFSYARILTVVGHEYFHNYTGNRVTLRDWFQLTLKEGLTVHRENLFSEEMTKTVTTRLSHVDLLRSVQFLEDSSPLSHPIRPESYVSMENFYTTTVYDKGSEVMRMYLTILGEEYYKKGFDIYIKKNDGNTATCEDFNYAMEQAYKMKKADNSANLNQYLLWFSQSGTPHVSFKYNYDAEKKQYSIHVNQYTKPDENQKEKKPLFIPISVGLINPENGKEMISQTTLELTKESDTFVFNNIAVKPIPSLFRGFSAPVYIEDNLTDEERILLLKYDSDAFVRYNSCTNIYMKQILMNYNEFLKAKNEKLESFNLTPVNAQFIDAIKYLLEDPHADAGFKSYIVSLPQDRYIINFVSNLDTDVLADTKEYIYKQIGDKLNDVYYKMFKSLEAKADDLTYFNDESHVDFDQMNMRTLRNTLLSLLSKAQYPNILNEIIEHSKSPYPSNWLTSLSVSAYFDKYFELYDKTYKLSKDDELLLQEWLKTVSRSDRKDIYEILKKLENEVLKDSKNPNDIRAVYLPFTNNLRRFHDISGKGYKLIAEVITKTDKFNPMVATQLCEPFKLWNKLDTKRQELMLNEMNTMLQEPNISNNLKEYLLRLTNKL

SMILES | inhibition
CCCCn1c(NS(=O)(=O)c2ccc(C)cc2)c(S(=O)(=O)c2ccccc2)c2nc3ccccc3nc21 | 11.6%
Cc1ccc(-c2csc3ncnc(SCC(=O)O)c23)cc1 | -4.79%
Cc1ccccc1C(=O)NC1CCN(CC(=O)Nc2ccc3c(c2)OCO3)CC1 | 10.9%
CCN(CC)C(=O)c1ccc(-c2cccs2)s1 | 2.09%
CCOc1ccccc1NC(=O)CSc1nc2nc(-c3cccs3)cc(C(F)(F)F)c2c(=O)[nH]1 | 3.01%
Cc1ccc(S(=O)(=O)NCC(=O)N(CC(=O)NCC2CCCO2)C2CCCC2)cc1 (stereo unspecified) | 4.45%
Cn1c(=O)c2nc(Cl)c(-c3ccccc3)nc2n(C)c1=O | 4.55%
O=C(NCc1ccc2c(c1)OCO2)C1CCN(S(=O)(=O)N2CCCCC2)CC1 | 10.8%
COc1cc2c(cc1OC)CN(C(=O)CSc1nnc(C)s1)CC2 | 25.4% (active)
O=S(=O)(Nc1nc2ccccc2nc1Nc1ccc2c(c1)OCCO2)c1cccs1 | 47.2% (active)
CCOC(=O)c1ccccc1NC(=O)c1cn(-c2ccc(C)c(C)c2)c(=O)c2ccccc12 | 1.24%
COc1ccccc1N(C)S(=O)(=O)c1ccc(C(=O)OCC(=O)Nc2cc(C)on2)cc1 | -7.23%
O=S(=O)(Nc1nc2ccc(S(=O)(=O)N3CCCCC3)cc2s1)c1ccccc1 | 23.2%
Cc1nc2ccccc2c(=O)n1NC(=O)C1CCCCC1 | 0.92%
Cc1ccc(Cc2cc(C)n[nH]c2=O)cc1 | 9.53%
Nc1c(C(=O)O)ccc2c1C(=O)c1ccccc1C2=O | 4.92%
CC(/C=C1\SC(=S)N(NC(=O)c2cccc(O)c2)C1=O)=C\c1ccccc1 | -3.91%
COc1ccccc1N=Cc1nc(-c2ccccc2)oc1OC(C)=O | 19.1%
CCn1c(SCC(=O)N/N=C/c2cc(OC)c(O)c(OC)c2)nc2ccccc21 | 3.33%
CCc1nnc(NC(=O)CSc2nnc(-c3ccco3)o2)s1 | -0.37%
COCCNC(=O)COc1ccccc1Cl | 17.4%

SMILES | inhibition
NC(N)=Nc1nc(-c2ccccc2)c2ccccc2n1 | 5.22%
CCOc1ccccc1NC(=O)Nc1cnccn1 | 8.05%
Cc1nn(C(=O)N2CCCCC2)c(C)c1CN1C(=O)c2ccccc2C1=O | -0.2%
N/C(=N\OC(=O)CCCOc1ccccc1)c1ccc(Br)cc1 | 5.3%
CCOCCn1cnc2sc(C(=O)NCC(=O)OCC)c(C)c2c1=O | 1.07%
O=C(NCc1cccs1)c1nn2cccnc2c1Cl | 12.7%
COc1ccc(C(=O)/C(=C/c2cccs2)c2nc3ccccc3o2)cc1 | 15.5%
COc1ccc(CNC(=O)C(c2ccncc2)N(C(=O)Cc2cccs2)c2ccccc2C)cc1 (stereo unspecified) | -1.48%
CCOC(=O)c1c(NC(=O)c2ccc(-n3cnnn3)cc2)sc2c1CCCC2 | 3.69%
COCCCNc1ccc([N+](=O)[O-])cc1C(=O)Nc1cccc(C)n1 | 2.01%
CCOC(=O)N1CCN(C(=O)CN2C(=O)COc3ccc(C(C)(C)C)cc32)CC1 | 2.47%
O=C(COC(=O)c1cc(NS(=O)(=O)c2cccs2)ccc1O)Nc1ccc(F)c(F)c1F | 6.76%
COc1ccc(-n2c(SCC(=O)Nc3cc(C)on3)nc3c([nH]c4ccccc43)c2=O)cc1 | 0.91%
COc1cccc(C2c3c(-c4ccccc4)n[nH]c3C(=O)N2c2ccc(C(=O)O)cc2)c1 (stereo unspecified) | 8%
O=C1Nc2ncccc2OC1CCO (stereo unspecified) | 1.94%
O=C(N/N=C\c1ccc(O)c([N+](=O)[O-])c1)C1COc2ccccc2O1 (stereo unspecified) | 21.5%
CC(=O)N1CCN(c2ccc(NC(=O)c3ccc(Br)o3)cc2Cl)CC1 | 4.42%
CSCCC1C(C#N)=C(N)Oc2n[nH]c(-c3cccs3)c21 (stereo unspecified) | 23.8% (active)
CCc1cccc(CC)c1NC(=O)c1ccc(-n2cncn2)nc1 | 3.55%
Cc1ccc(CN(Cc2cc3cc4c(cc3[nH]c2=O)OCCO4)Cc2nnnn2Cc2ccco2)cc1 | 22.7%
CCCCCCC(=O)N(O)C1CC(=O)N(Cc2ccccc2)C1=O (stereo unspecified) | 37.9% (active)

SMILES | inhibition
O=S(=O)(Nc1nc2ccccc2nc1Cl)c1ccc2c(c1)OCCO2 | 15.8%
Cn1nc(C(F)(F)F)c2cc(C(=O)Nc3ccc(F)c(Cl)c3)sc21 | 8.67%
CCC(=O)N1CCN(C(C)=O)C1c1ccccc1 (stereo unspecified) | -1.61%
O=C(CNC(=O)c1ccncc1)N/N=C/c1ccc(Br)cc1 | 7.31%
CCOC(=O)N1CCN(C(=O)c2ccc3c(c2)ncn3C2CCCC2)CC1 | 2.32%
N#C/C(=C\c1ccc(O)cc1)c1nc2ccccc2o1 | 7.39%
C=CCn1c(=N)c(C(=O)NCCCOC)cc2c(=O)n3cc(C)ccc3nc21 | 4.34%
CCC(C(=O)Nc1ccncc1)c1ccccc1 (stereo unspecified) | 2.45%
Cc1ccc(N2CC(C(=O)NCCCn3ccnc3)CC2=O)cc1 (stereo unspecified) | -4.35%
O=C(CSc1nc(O)c(Cc2ccccc2)c(=O)[nH]1)N1CCOCC1 | 0.8%
Cn1cc(/C=N/NC(=O)c2cc3cc(Br)ccc3o2)c2ccccc21 | 4.78%
CCOC(=O)c1[nH]cnc1C(=O)Nc1ccccc1 | 19.7%
O=C(Nc1ccccc1Oc1ccccc1)c1cccc([N+](=O)[O-])c1 | 6.7%
COc1cccc(OC)c1OCCNCCO | 9.5%
N#Cc1nc(-c2ccco2)oc1NCCCN1CCOCC1 | 6.97%
COc1cc(CCC(=O)OCC(=O)Nc2c(C)cccc2C(C)C)cc(OC)c1OC | -0.28%
COc1cc2c(cc1NC(=O)c1cc(-c3ccncc3)nc3ccc(C)cc13)oc1ccccc12 | 0.05%
O=C(O)CC1=C(Nc2ccccc2)C(=O)N(c2ccccc2)C1c1ccc(F)cc1 (stereo unspecified) | -3.54%
Cc1cccc(N2CCN(C(=O)CC(NC(=O)c3ccccc3)c3ccccc3)CC2C)c1 (stereo unspecified) | -5.51%
